Assay outcomes from PubChem.
697 NFkB inh – inhibitors of the PMA/ionomycin-induced NF-kB reporter in 697 B cells; 697 B-cell NF-kB luciferase reporter, 16 h; inhibition, % at 4 µM; 0.33% of 330,000 active; AID 435022; in the data active = inhibition above about 35%
SMARCA2 act – increases SMARCA2 function in MMTV reporter cells; activation, % at 9.1 µM; MG213 cells, MMTV-luciferase reporter, dexamethasone, overnight; 1% of 370,000 active; in the data active = activation above about 7.8%;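 note: 0% = vehicle wells and 100% = reference activator wells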
esBAF inh – inhibitors of esBAF chromatin remodeling in mouse ES cells; Bmi1-luciferase knock-in reporter, 24 h; 100% = twice the neutral-well signal; reporter increase, % at 12.5 µM; 2% of 350,000 active; in the data active = activation above about 40%;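 note: 0% = median of the plate's neutral control wells and 100% = double that signal; a rise in the Bmi1 reporter signal indicates esBAF inhibition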
Jurkat NFkB inh – inhibitors of the PMA/ionomycin-induced NF-kB reporter in Jurkat cells. 0.53% of 330,000 active. AID 435003. PMA/ionomycin-induced NF-kB luciferase reporter, luminescence. inhibition, % at 4 µM; in the data active = inhibition above about 50%
Gli-Sufu block – blocks Gli-Sufu signaling in a luciferase reporter. Sufu-KO-LIGHT fibroblasts, Gli luciferase reporter luminescence. inhibition, % at 5 µM. 0.74% of 340,000 active. AID 588413;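 active = inhibition above about 55%, limit read from the data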;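 note: 0% = DMSO-treated cells and 100% = wells with medium but no cells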
* = called active by the depositor; ? = inconclusive; nt = no result given. Compounds with a hit are over-represented: about 3.3% of the library has one in this group of screens.

SMILES	697 NFkB inh	SMARCA2 act	esBAF inh	Jurkat NFkB inh	Gli-Sufu block
Cn1c(-n2c(-c3ccco3)nc3ccccc3c2=O)nc2ccccc21	-10.1	3.9	49.0*	-25.0	-25.4
COc1ccc2c(=O)c(C(=O)NCCc3ccccc3)c[nH]c2c1	-54.4	4.2	55.0*	-55.9	-26.5
CC(NC(=O)c1ccc(N(C)C)cc1)C(c1cccs1)N1CCN(C)CC1 (stereo not drawn)	-29.3	4.2	42.6*	-55.6	-8.8
Clc1ccccc1N/N=C/c1ccc2c(c1)OCO2	-71.7	5.8	78.1*	-81.4	-85.5
C[C@H]1CN([C@@H](C)CO)S(=O)(=O)c2ccc(-c3ccc(C(=O)N(C)C)cc3)cc2O[C@H]1CN(C)Cc1ccccc1C(=O)O	nt	nt	-6.7	nt	nt
FC(F)(F)c1nnc2c(Sc3ccccn3)nc3ccccc3n12	-84.9	1.9	62.6*	-21.7	-9.6
CC(C)C(=O)Nc1ccc(C=C2C=Cc3ccccc32)cc1	nt	4.9	?	nt	nt
Cc1ccc(-n2c(SCC(=O)N3CCCc4ccccc43)nnc2-c2cccnc2)c(C)c1	4.5	-2.2	-4.1	7.3	0.8
O=C(Cc1ccccn1)N[C@@H]1C=C[C@@H](CC(=O)N2CCCCC2)O[C@H]1CO	nt	nt	0.1	nt	nt
OC[C@H]1O[C@@H](n2cnc3c(Nc4ccccc4)ncnc32)[C@H](O)[C@@H]1O	-15.4	-2.0	36.3	-16.6	-9.6
COc1cccc(N2C(=O)/C(=C\c3cccs3)NC2=S)c1	-17.5	0.7	43.5*	-4.3	-7.9
CCOC(=O)c1[nH]nc(C(=O)c2ccc(Br)cc2)c1O	14.6	-1.8	54.2*	1.6	-7.8
COc1ccc2nc(SCc3cccc(C)c3)nc(C)c2c1	-193.8	8.5*	nt	-101.3	-62.6
C[C@H]1CCCCO[C@H](CN(C)Cc2ccccc2)[C@@H](C)CN([C@@H](C)CO)C(=O)c2cc(NS(=O)(=O)c3cccs3)ccc2O1	nt	nt	-7.0	nt	nt
CCOc1ccc(Oc2ccc(NS(=O)(=O)c3cc(C(=O)O)ccc3Cl)cc2)cc1	11.9	-4.3	-0.2	-6.1	-0.2
O=C(C[C@H]1CC[C@@H](NC(=O)c2ccc3c(c2)OCO3)[C@H](CO)O1)NCc1ccc(Cl)cc1	nt	nt	-0.3	nt	nt
O=C(O)CSc1nnc2c(n1)[nH]c1ccccc12	-22.3	-1.9	nt	-38.6	4.0
CCOC(=O)C1(Cc2cccc(OC)c2)CCCN(C(=O)CSC)C1 (stereo not drawn)	nt	2.8	58.6*	nt	-11.3
CCCn1c(=O)c(C(=O)Nc2ccccc2N)c(O)c2ccccc21	nt	-4.1	43.0*	nt	nt
COc1ccc(CCNC(=S)Nc2ccccc2)cc1	12.1	-4.9	23.2	-20.5	2.0
COc1ccc(S(=O)(=O)N(C)C[C@H]2OCCCC[C@H](C)Oc3ccc(NS(=O)(=O)c4ccc(C)cc4)cc3C(=O)N([C@H](C)CO)C[C@@H]2C)cc1	nt	nt	6.1	nt	nt
COc1cc2c(cc1[N+](=O)[O-])-c1ccccc1C2	nt	5.5	41.6*	nt	-15.8
COc1ccc(C(=O)c2oc3ccc(OC)cc3c2N)cc1	-115.5	1.6	86.0*	-117.0	-86.5
Cc1cccc(-c2nc3cc([N+](=O)[O-])ccc3o2)c1	-89.9	7.6	57.1*	-85.5	-51.3
CC(OC(=O)C1CCCCC1)C(=O)Nc1cccc(Cl)c1 (stereo not drawn)	12.8	-4.0	-7.8	1.0	-5.1
SMILES	697 NFkB inh	SMARCA2 act	esBAF inh	Jurkat NFkB inh	Gli-Sufu block
CNC[C@@H]1Oc2ccc(NS(=O)(=O)c3ccc(Cl)cc3)cc2CC(=O)N([C@@H](C)CO)C[C@@H]1C	nt	nt	-16.0	nt	nt
CN(C(=O)c1cc(-c2ccc3c(c2)OCO3)on1)c1ccccc1	-70.7	0.7	67.5*	-61.0	-68.5
CCN(CC)S(=O)(=O)c1cccc(NN=c2c(=O)c3ccccc3c2=O)c1	-15.3	-2.6	1.6	-4.6	11.8
Cc1ccc(NC(=O)Nc2ccc3c(c2)OCO3)nc1	-94.4	5.9	48.3*	-56.3	-91.6
Cc1cc(NC(=O)CSc2cn(CCNC(=O)c3ccccc3)c3ccccc23)no1	-11.4	nt	47.0*	-14.4	-0.1
CCCc1nc2ccc(C)cn2c1Cc1ccccc1	nt	3.0	50.8*	nt	nt
CCn1c(CCc2ccccc2)nc2ccccc21	-31.2	1.4	42.1*	-30.3	-14.2
COc1ccc2nc(C)[nH]c(=O)c2c1	21.0	0.9	-2.3	0.2	7.3
O=C(Nc1ccccc1Cl)OC1CCCCC1	-17.1	0.7	56.1*	-13.3	-17.1
Cc1nn(C)cc1C(C)NC(=O)c1cc(COc2ccc(F)c(F)c2)on1 (stereo not drawn)	3.0	2.9	13.0	-10.3	23.1
CSCCC(NS(=O)(=O)c1ccc(Cl)cc1)C(=O)OCC(=O)NC1CC1 (stereo not drawn)	-25.2	0.9	nt	-0.4	31.6
Cc1ccc(C2CCN(C(=O)Nc3ccc(F)cc3)C2)cc1 (stereo not drawn)	-43.4	5.2	63.2*	-36.8	-10.1
Cc1ccc(N=Nc2c(N)n(-c3ccccc3)[nH]c2=O)cc1	-36.5	5.4	41.5*	-59.9	14.6
COc1ccc2nc(Nc3nc(CSc4ccc(C)cc4)cc(=O)[nH]3)nc(C)c2c1	1.0	-1.3	28.9*	28.8	11.5
CC(C(=O)c1ccc(-c2ccccc2)cc1)[n+]1ccccc1 (stereo not drawn)	-5.4	-8.2	2.9	19.4	45.9
Cc1ccccc1Nc1nc(N)nc(COC(=O)c2ccco2)n1	-0.3	2.0	77.1*	-19.4	-16.6
CC(O)[C@H]1CN=C(N)N1CCc1cc(C(F)(F)F)cc(C(F)(F)F)c1 (stereo partly drawn)	8.1	-0.4	-8.3	-4.6	-1.2
Clc1ccc(C2Nc3cccc4cccc(c34)N2)c(Cl)c1	nt	-1.3	-6.4	nt	-34.0
CCC(=O)N1[C@H](CO)[C@H](c2ccc(C3=CCCC3)cc2)[C@H]1CNC(=O)CN(C)C	nt	nt	2.8	nt	nt
CN1C(=O)c2cc(NC(=O)C3CCCCC3)ccc2OC[C@H]2O[C@@H](CC(=O)NCCc3ccncc3)CC[C@H]21	nt	nt	4.0	nt	nt
CC(=O)Nc1ccc(NC(=O)c2ccc3sc([C@H]4C[C@H](O)[C@@H](CO)O4)nc3c2)cc1	nt	1.7	-2.0	nt	nt
c1ccc(-c2nc3ccccc3[nH]2)cc1	-102.4	5.6	71.7*	-96.2	-47.1
O=C(Nc1cccc(F)c1)c1ccc(-c2ccccc2Cl)o1	9.9	nt	75.2*	-68.4	-25.2
O=C(Cc1ccccc1[N+](=O)[O-])NCC(=O)c1ccc2c(c1)OCO2	nt	-2.0	nt	nt	-29.2
Cc1cccc(Nc2ncc3c(n2)CC(C)CC3=O)c1 (stereo not drawn)	-61.8	7.8	50.6*	-78.5	-13.6
SMILES	697 NFkB inh	SMARCA2 act	esBAF inh	Jurkat NFkB inh	Gli-Sufu block
C[C@H](CO)N1C[C@H](C)[C@H](CN(C)C(=O)Nc2ccccc2)OCCCC[C@H](C)Oc2ccc(NC(=O)Nc3ccc4c(c3)OCO4)cc2C1=O	nt	nt	49.3*	nt	nt
Brc1ccc(N=C/C=C/C=C/Nc2ccc(Br)cc2)cc1	9.1	-0.8	68.2*	16.0	-4.7
COc1ccccc1OCC(=O)Nc1cccc(-c2nc3ccccc3o2)c1	-28.5	-0.9	38.9	-7.0	-78.3
Cc1ccc(S(=O)(=O)Nc2ccc3c(c2)C(=O)N([C@H](C)CO)C[C@@H](C)[C@@H](CN(C)C(=O)Nc2ccccc2)OCCCC[C@H](C)O3)cc1	nt	nt	2.3	nt	nt
C[C@H]1CN([C@@H](C)CO)C(=O)Cc2cc(NS(=O)(=O)c3ccc(Cl)cc3)ccc2O[C@H]1CN(C)Cc1ccc(-c2ccccc2)cc1	nt	nt	-1.4	nt	nt
COc1ccc(S(=O)(=O)N(C)C[C@@H]2Oc3ccc(NC(=O)Nc4ccc(F)cc4)cc3C(=O)N([C@H](C)CO)C[C@H]2C)cc1	nt	nt	-4.3	nt	nt
Cc1cc2nc(-c3ccc(SCC(=O)NC(C)C)nc3)[nH]c2cc1C	-44.3	nt	nt	-69.7	nt
COCC(=O)Nc1ccc2c(c1)OC[C@H](C)N(C(=O)NC(C)C)C[C@@H](C)[C@H](OC)CN(C)C2=O	nt	nt	-4.5	nt	nt
c1ccc(Cc2nnc3sc(C4COc5ccccc5O4)nn23)cc1 (stereo not drawn)	-1.3	1.8	2.7	7.3	3.9
